Laboratory results taken from PubChem BioAssay (EPA / NIEHS).
Values joined by “and” are separate entries in the source; they are usually repeats but may differ in a detail not shown here. Equal entries are not always repeated. Active and inactive are the calls of the source. How the source made its calls: active means hit-call score of the fitted dose curve at least 0.9, where 1 is the maximum; inactive means score below 0.9.

Read-out: CD69, CD69 (gene 969)
Assay: BSK_SAg_CD69: BioMAP Diversity Plus: SAg Assay for CD69 Biomarker Activity (AID 2283089)
Settings: primary human HUVEC with PBMC; actives raise or lower the signal
Procedure: BSK_SAg is a cell-based, multiplexed-readout assay that uses umbilical vein endothelium and peripheral blood mononuclear cells, a human vascular primary cell co-culture, with measurements taken at 24 hours after chemical dosing in a 96-well plate.BSK_SAg_CD69 is one of 10 assay component(s) measured or calculated from the BSK_SAg assay. It is designed to make measurements of enzyme-linked immunosorbent assay, a form of binding reporter, as detected with fluorescence intensity signals by Enzyme-linked immunosorbent assay technology.Data from the assay component BSK_SAg_CD69 was analyzed into 1 assay endpoint. This assay endpoint, BSK_SAg_CD69, was analyzed with bidirectional fitting relative to DMSO as the negative control and baseline of activity. Using a type of binding reporter, gain or loss-of-signal activity can be used to understand changes in the signaling as they relate to the gene CD69. Furthermore, this assay endpoint can be referred to as a primary readout, because this assay has produced multiple assay endpoints where this one serves a signaling function. To generalize the intended target to other relatable targets, this assay endpoint is annotated to the cytokine intended target family, where the subfamily is inflammatory factor.
The levels of cell surface (or secreted, indicated by the prefix "s") biomarker endpoints were measured by ELISA. Overt cytotoxicity to cells in confluent adherent cultures (all systems other than the BT system) was assessed by measuring total protein levels using sulforhodamine B (SRB) staining in parallel cultures at the time of biomarker measurements, indicated as SRB endpoints. For proliferation assays for adherent cell types, individual cell types are cultured at sub-confluence and relative cell numbers quantified by SRB staining at time points optimized for each system (48 h: 3C and CASM3C systems; 72 h: BT and HDF3CGF systems; 96 h: SAg system). SRB was performed by staining cells with 0.1% SRB after fixation with 10% TCA and reading wells at 560 nm.Viability and proliferation of PBMC (T cells) was quantified by Alamar Blue reduction for the SAg and BT systems. For PBMC viability (referred to as PBMC Cytotoxicity within the assay endpoint names), cells were plated (75,000/well in a 96-well plate) and then chemical samples added for 1 h before addition of activators, SEB and TSST-1 (20 ng/mL final concentration each). Cells were incubated for 90 h. Then, Alamar Blue (20 uL/well) (Invitrogen, Cat DAL1100) was added for 6 h, and the plates were read with a fluorescence microplate reader at 546/580 nm (excitation/emission). For PBMC proliferation, cells were plated and activated as above but incubated for only 16 h prior to addition of Alamar Blue. Plates were read after 6 h.

Row | SMILES | outcome | AC50
1 | COP(=S)(OC)Oc1nc(Cl)c(Cl)cc1Cl | inactive | 
2 | CC(Oc1ccc(Cl)cc1Cl)C(=O)O (stereo not given) | inactive | 
3 | CCCCC(CC)COC(=O)c1ccccc1C(=O)OCC(CC)CCCC (stereo not given) |  | 5.92 µM (active)
4 | Cc1ccc(-c2c(Cl)nc(C#N)n2S(=O)(=O)N(C)C)cc1 |  | 13.9 µM (active)
5 | CN(C)C(=S)SSC(=S)N(C)C |  | 28.3 µM (active)
6 | Cc1c(F)c(F)c(COC(=O)C2C(/C=C(\Cl)C(F)(F)F)C2(C)C)c(F)c1F (stereo not given) |  | 5.53 µM (active)
7 | CNC(=S)S | inactive | 
8 | CC(C)Oc1cc(-n2nc(C(C)(C)C)oc2=O)c(Cl)cc1Cl |  | 30.7 µM (active)
9 | O=C(O)COc1nc(Cl)c(Cl)cc1Cl | inactive | 
10 | CC1=C(C(=O)Nc2ccccc2)SCCO1 | inactive | 
11 | CNC(=O)ON=CC(C)(C)SC | inactive | 
12 | CCOC(=O)C(Cl)Cc1cc(-n2nc(C)n(C(F)F)c2=O)c(F)cc1Cl (stereo not given) | inactive | 
13 | CC(C)(C)c1ccc(CSc2cnn(C(C)(C)C)c(=O)c2Cl)cc1 |  | 1.43 µM (active)
14 | C=CCC1=C(C)[C@@H](OC(=O)[C@@H]2[C@@H](C=C(C)C)C2(C)C)CC1=O |  | 36.5 µM (active)
15 | CON(C)C(=O)Nc1ccc(Cl)c(Cl)c1 | inactive | 
16 | CS/C(C)=N/OC(=O)N(C)SN(C)C(=O)O/N=C(\C)SC |  | 31.7 µM (active)
17 | CCCCNC(=O)n1c(NC(=O)OC)nc2ccccc21 | inactive | 
18 | CO/C=C(/C(=O)OC)c1ccccc1Oc1cc(Oc2ccccc2C#N)ncn1 |  | 12.3 µM (active) [middle of 4 runs]
19 | CCCN(CCC)c1c([N+](=O)[O-])cc(S(N)(=O)=O)cc1[N+](=O)[O-] |  | 32.6 µM (active) [middle of 4 runs]
20 | N#Cc1cc(Br)c(O)c(Br)c1 |  | 26.4 µM (active)

Row | SMILES | outcome | AC50
21 | COC(=O)c1ccccc1C(=O)OC | inactive | 
22 | CCOC(=O)CC(SP(=S)(OC)OC)C(=O)OCC (stereo not given) | inactive | 
23 | CCCC1COC(Cn2cncn2)(c2ccc(Cl)cc2Cl)O1 (stereo not given) | inactive | 
24 | Fc1ccc(Oc2ccnc3cc(Cl)cc(Cl)c23)cc1 |  | 14.9 µM (active)
25 | COc1nc(NC(C)C)nc(NC(C)C)n1 | inactive | 
26 | COc1nc(C)nc(NC(=O)NS(=O)(=O)c2ccccc2CCC(F)(F)F)n1 | inactive | 
27 | CCCCNC(=O)OCC#CI |  | 21.9 µM (active) and 15.5 µM (active)
28 | N#Cc1nn(-c2c(Cl)cc(C(F)(F)F)cc2Cl)c(N)c1S(=O)C(F)(F)F (stereo not given) |  | 25.6 µM (active)
29 | COP(N)(=O)SC (stereo not given) | inactive | 
30 | CCc1nn(C)c(C(=O)NCc2ccc(C(C)(C)C)cc2)c1Cl |  | 3.99 µM (active)
31 | Cc1cc(Cl)ccc1OCC(=O)O | inactive | 
32 | C=CC1(C)OC(=O)N(c2cc(Cl)cc(Cl)c2)C1=O (stereo not given) | inactive | 
33 | COc1ccc(C(c2ccc(OC)cc2)C(Cl)(Cl)Cl)cc1 |  | 25.4 µM (active)
34 | CCON=C(CC)C1=C(O)CC(c2c(C)cc(C)cc2C)CC1=O (stereo not given) | inactive | 
35 | O=C(Nc1ccccc1)Nc1ccnc(Cl)c1 |  | 20 µM (active)
36 | CC1COC(Cn2cncn2)(c2ccc(Oc3ccc(Cl)cc3)cc2Cl)O1 (stereo not given) |  | 18.8 µM (active)
37 | CCCCOC(=O)c1ccccc1C(=O)OCCCC | inactive | 
38 | COc1cnc(OC)n2nc(NS(=O)(=O)c3c(OCC(F)F)cccc3C(F)(F)F)nc12 | inactive | 
39 | CCOc1cc(Oc2ccc(C(F)(F)F)cc2Cl)ccc1[N+](=O)[O-] | inactive | 
40 | CCNc1nc(Cl)nc(NCC)n1 | inactive | 
